Each structure is given as a SMILES string. Values joined by “and” are separate entries in the source; they are usually repeats but may differ in a detail not shown here. Identical values can stand only once. Values without a mark were called inactive.

In the assay the target is Homeobox protein Hox-A13 (Mus musculus) (UniProt Q62424). Kind of assay: inhibitors of HoxA13-DNA binding, primary screen, biochemical, fluorescence polarization, labeled oligonucleotide (AID 1185). The note with it: 15 min, higher = more signal, called active from +8 up or from −8 down.
Sequence of Homeobox protein Hox-A13 (Mus musculus) (Q62424 whole entry, looked up): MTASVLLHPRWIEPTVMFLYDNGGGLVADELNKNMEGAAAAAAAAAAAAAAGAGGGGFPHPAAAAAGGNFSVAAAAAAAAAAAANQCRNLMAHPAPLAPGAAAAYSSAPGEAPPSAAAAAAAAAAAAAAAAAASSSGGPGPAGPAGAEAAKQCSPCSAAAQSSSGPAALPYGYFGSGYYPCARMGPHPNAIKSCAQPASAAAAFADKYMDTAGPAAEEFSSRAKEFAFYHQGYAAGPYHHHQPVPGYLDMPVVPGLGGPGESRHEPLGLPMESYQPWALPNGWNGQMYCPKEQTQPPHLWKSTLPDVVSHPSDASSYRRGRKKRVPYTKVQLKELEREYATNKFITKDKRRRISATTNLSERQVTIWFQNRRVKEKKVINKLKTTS
For the compound `C=CCN(C(=O)C(c1cccs1)N(CCOCCO)C(=O)/C=C\C(=O)O)c1ccc(OC)cc1` (stereo not given), the z-score was 1.69 and 0.807. In the case of `C=CCN1C(=O)[C@]2(O[C@H](CCn3cc(CCO)nn3)[C@@H]([Si](C)(C)c3ccc(OC)cc3)[C@@H]2C)c2cc(N3C(=O)c4cccc5cccc3c45)ccc21` it was -5.18 and -5.57. In the case of `C=CCN(Cc1ccccc1)C(=O)C(c1cccs1)N(C(=O)/C=C\C(=O)O)c1ccc(CCO)cc1` (stereo not given) it was 0.603 and 0.423; in that of `C=CCN(C(=O)C1N(CCOCCO)C(=O)C2C(C(=O)O)C3C=CC21O3)C(C)(C)C` (stereo not given), -1.32 and -0.575; in that of `C=CC[C@H](O)c1ccc(OCCO)cc1`, -0.488 and -0.803.

Consider `C=CCN(CCCC)C(=O)C(c1cccs1)N(CCOCCO)C(=O)/C=C\C(=O)O` (stereo not given), for which the z-score was 0.578 and 0.724. As for `C=CCN(CCCC)C(=O)C(c1cccs1)N(C(=O)/C=C\C(=O)O)c1ccc(CCO)cc1` (stereo not given), the z-score is -1.28 and -0.734.

With `C=CCN(Cc1ccccc1)C(=O)C1N(CCCCCCO)C(=O)C2C(C(=O)O)C3C=CC21O3` (stereo not given), the z-score is -0.888 and 0.0908.

Consider `C[N+](C)(C)CCCCCCNC(=O)[C@@H]1C[C@@H]2C(=O)N[C@@H](CCCC[N+](C)(C)C)C(=O)N2[C@@H]1c1ccc(O)cc1`, for which the z-score is -0.929 and -2.3. As for `C=CCN(Cc1ccccc1)C(=O)C(c1cccs1)N(C(=O)/C=C\C(=O)O)c1c(Cl)cccc1CO` (stereo not given), the figure is 1.14 and 0.425; as for `CC(C)OC(=O)C=C1C[C@@H](c2ccccc2)O[C@@H](c2ccccc2)O1`, -3.55 and -3.56.

`CCOC(=O)c1ccc(NC(=O)O[C@H]2[C@H](OC(=O)Nc3ccccc3)[C@@H](OC(=O)Nc3ccccc3)[C@@H](OC)O[C@@H]2CO)cc1`: the z-score is -3.34 and -4.61. In the case of `CC(C)OC(=O)C=C1C[C@@H](c2cccc(C(F)(F)F)c2)O[C@@H](c2cccc(C(F)(F)F)c2)O1` it was -2.72 and -1.27; in that of `C=CCN(Cc1ccccc1)C(=O)C1N(c2ccc(CCO)cc2)C(=O)C2C(C(=O)O)C3C=CC21O3` (stereo not given), -0.61 and -2.5; in that of `C[N+](C)(C)CCCCNC(=O)[C@H]1C[C@H]2C(=O)N[C@@H](CCCC[N+](C)(C)C)C(=O)N2[C@H]1c1cccc(OCCO)c1`, -1.74 and -2.51. In the case of `C=C[C@H](OC)[C@@H](O)c1ccc(O)c(F)c1` it was 0.0518 and 0.0165; in that of `C=C[C@@H](OC)[C@H](O)c1ccc(O)c(F)c1`, -0.933 and 0.017. Turning to `C=C[C@H](C)[C@@H](O)c1ccc(OCCO)cc1`, the z-score was -1.51 and -0.976. On to `C=CCN(CCCCC)C(=O)C(c1cccs1)N(CCOCCO)C(=O)/C=C\C(=O)O` (stereo not given), for which the z-score is -0.478 and -0.603. In the case of `C=CCN(C(=O)C(c1cccs1)N(CCOCCO)C(=O)/C=C\C(=O)O)C(C)(C)C` (stereo not given) it was 0.175 and -0.386.

Turning to `C=CCN(CCCCC)C(=O)C1N(CCCCCCO)C(=O)C2C(C(=O)O)C3C=CC21O3` (stereo not given), the z-score was -1.18 and -1.07.

Regarding `C=CCN(CCCC)C(=O)C1N(c2ccc(CCO)cc2)C(=O)C2C(C(=O)O)C3C=CC21O3` (stereo not given), the z-score is -1.03 and -0.448. In the case of `C=CCN(CCCCC)C(=O)C(c1cccs1)N(C(=O)/C=C\C(=O)O)c1c(Cl)cccc1CO` (stereo not given) it was -0.0384 and -1.57; in that of `C=CC[C@@H](O)c1ccc(O)c(F)c1`, -2.13 and -0.155; in that of `C=C[C@@H](C)[C@H](O)c1ccc(O)c2ccccc12`, -3.78 and -2.87. As for `CC(C)[Si]1(C(C)C)OCc2cc(CCCc3cc4c(c(CCc5ccccc5)n3)[Si](C(C)C)(C(C)C)OC4)nc(CCc3ccccc3)c21`, the z-score is -1.38 and -0.138. Regarding `C[N+](C)(C)CCCCNC(=O)[C@H]1C[C@H]2C(=O)N[C@@H](CCCC[N+](C)(C)C)C(=O)N2[C@H]1c1ccc(O)cc1`, the z-score is -0.497 and 1.22. In the case of `C=CCN(C(=O)C(c1cccs1)N(C(=O)/C=C\C(=O)O)c1ccc(CCO)cc1)c1ccc(OC)cc1` (stereo not given) it was -0.698 and -0.535.

As for `C[N+](C)(C)CCCCCCNC(=O)[C@H]1C[C@H]2C(=O)N[C@@H](CCCC[N+](C)(C)C)C(=O)N2[C@H]1c1cccc(OCCO)c1`, the z-score is -2.01 and -2.31. As for `CCOC(=O)[C@@H]1CC2O[C@]23C[C@@H]1C(=O)N1CCC[C@@H]1[C@H]3O[Si](C)(C)C(C)(C)C` (stereo not given in full), the figure is -4.09 and -1.56; as for `C[N+](C)(C)CCCCCCNC(=O)[C@H]1C[C@H]2C(=O)N[C@@H](CCCC[N+](C)(C)C)C(=O)N2[C@H]1c1ccc(O)cc1`, 0.627 and -1.31.

For the compound `C=CCN(CCCCC)C(=O)C1N(c2ccc(CCO)cc2)C(=O)C2C(C(=O)O)C3C=CC21O3` (stereo not given), the z-score is -2.29 and -2.06. In the case of `C=C[C@@H](C)[C@@H](O)c1ccc(O)c2ccccc12` it was -3.43 and -4.33. In the case of `C=CCN(CCCCC)C(=O)C(c1cccs1)N(C(=O)/C=C\C(=O)O)c1ccc(CCO)cc1` (stereo not given), the z-score was -0.227 and 0.0535. `C#CCN1C(/C=C/c2ccccc2)C(=O)OC[C@H]1c1ccccc1` (stereo not given in full): the z-score was 0.468 and -2.46. As for `C[N+](C)(C)CCCCNC(=O)[C@@H]1C[C@@H]2C(=O)N[C@@H](CCCC[N+](C)(C)C)C(=O)N2[C@@H]1c1cccc(OCCO)c1`, the figure is -0.648 and -1.01; as for `C=CCN(CCCCC)C(=O)C1N(c2c(Cl)cccc2CO)C(=O)C2C(C(=O)O)C3C=CC21O3` (stereo not given), -2.42 and -0.615; as for `C=CCN(CCCC)C(=O)C(c1cccs1)N(C(=O)/C=C\C(=O)O)c1c(Cl)cccc1CO` (stereo not given), 0.477 and -0.33.

Consider `CC(C)[Si]1(C(C)C)OCc2cc(C3CC3)nc(CCc3ccccc3)c21`, for which the z-score is -0.448 and 0.438.

`C[C@@]1([C@@H](NC(=O)Cc2ccccc2)c2ccc(-c3ccccc3)cc2)C[C@H]1C1CCCCC1`: the z-score is 1.49 and -0.249 and -1.63.

For the origin of these results see PubChem BioAssay.
